Compound activity as filed in PubChem BioAssay.
NS1 inh: influenza NS1 inhibition | AID 2326 | Potency, µM (titrated, usually from 46.1 µM) | 270,000 tested, 0.4% active; calls by dose curve; also: actives are rising curves; nearly all actives have a fitted effect of over 50% in size
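A cell-based growth assay was used: compounds that relieve NS1-induced slow growth of budding yeast raise OD600. Assay medium was yeast nitrogen base with ammonium sulphate and -URA supplement, pH 6.0, with 2% galactose.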
Sm TGR block: inhibitors of Schistosoma mansoni thioredoxin glutathione reductase | Potency, µM (top dose mostly 114 µM), actives largely listed as inhibitors | 360,000 tested, 3% active | Q962Y6 | purified TGR, DTNB reduction, TNB absorbance 405 nm; also: nearly all actives have a fitted effect of over 60% in size
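First, TGR (20 nM dispensed) and NADPH were mixed with compound. Second, a 15 min room-temperature incubation followed. Third, further NADPH and then DTNB were added to start the reaction. Finally, TNB absorbance was monitored kinetically.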
Pf growth 48h: inhibits P. falciparum growth in the first generation, 48 h. P. falciparum luciferase growth in erythrocytes, 48 h. Potency, µM (highest dose often 28.7 µM), hits mostly inhibitors. 310,000 tested, 5.9% active. AID 504832
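Read-out is firefly luciferase luminescence from an integrated reporter in P. falciparum, so falling signal marks reduced parasite growth. Infected erythrocytes were at 2% hematocrit and 0.1% parasitemia (final) in Albumax-supplemented RPMI 1640.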
AMA1 RON2 block: AMA1-RON2 (P. falciparum) interaction inhibition; AlphaScreen AMA1-biotinylated RON2 peptide binding; Potency, µM (highest dose often 58.2 µM), usual class: inhibitors; 360,000 tested, 0.2% active; AID 720542; also: nearly all actives have a fitted effect of over 45% in size
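AMA1 (3D7) with his tag at 25 nM final met compounds first, then biotinylated RON2 peptide at 25 nM; detection used donor plus acceptor beads, 10 µg/mL apiece, read by AlphaScreen after 30 min at room temperature.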
Pf growth 96h: P. falciparum growth inhibition at 96 hours; 320,000 tested, 6.9% active; Potency, µM (doses to about 28.7 µM), usual class: inhibitors; P. falciparum luciferase reporter growth, 96 h
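Plates of compound plus infected erythrocytes (2% hematocrit, 0.05% parasitemia final) incubate 96 hours, 37 C, 5% CO2. Detection reagent added; reduced luminescence from the parasites' luciferase reporter flags inhibition.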
Hits are given with their value; [ ] = dose if it differs, or a comment. Rows were chosen to be rich in hits. Some 11% of all compounds tested hit in one or more screens of this group. Unless noted, calls follow the shape of the dose curve; as a rule, active = well fitted curve in the direction sought with a large enough effect; inconclusive = small, poorly fitted or top-dose-only effect, or another doubt; inactive = no such curve, though single readings can be large; an effect the other way counts as inactive or inconclusive.

Nc1[nH]nc2ncc3cc4ccccc4nc3c12 was read as NS1 inh inactive, Pf growth 48h inconclusive, AMA1 RON2 block inactive and Pf growth 96h inactive.
For CCc1nn(CC(=O)NCCc2ccc(OC)c(OC)c2)c(=O)c2cc3occc3n12 the results were Sm TGR block inactive.
Screening COc1ccc(CCNC(=O)C2c3ccccc3C(=O)N2Cc2ccccc2)cc1OC (stereo unspecified) returned Sm TGR block inactive.
`CN(C)c1cc[n+](CC[n+]2ccc(N(C)C)cc2)cc1` gave Sm TGR block inactive, Pf growth 48h inconclusive, AMA1 RON2 block inactive and Pf growth 96h inconclusive.
Screening NC(N)=N/N=C/c1ccc(OCc2ccccc2)cc1 returned NS1 inh inactive, Sm TGR block inactive, Pf growth 48h 1.5µM, AMA1 RON2 block inactive and Pf growth 96h 1.5µM.
For CCOC(=O)N1CCC(NC(=O)CS(=O)Cc2nc(-c3ccc(C)cc3)oc2C)CC1 (stereo unspecified) the results were NS1 inh inactive, Sm TGR block 45µM, Pf growth 48h inactive, AMA1 RON2 block inactive and Pf growth 96h inconclusive.
O=C(N/N=C/c1cn(Cc2cccc(F)c2)c2ccccc12)c1cc(O)cc(O)c1 was read as NS1 inh inactive, Sm TGR block inactive, Pf growth 48h inactive, AMA1 RON2 block 25.1µM and Pf growth 96h inconclusive.
For COc1ccc(C(=O)Nc2nc3ccccc3[nH]2)cc1 the results were NS1 inh inactive, Sm TGR block inactive, Pf growth 48h inactive, AMA1 RON2 block inactive and Pf growth 96h inactive.
Cc1ccc2sc(N(CCCN(C)C)C(=O)c3ccc(S(=O)(=O)N(C)Cc4ccccc4)cc3)nc2c1C was read as Sm TGR block inactive, Pf growth 48h 10µM, AMA1 RON2 block inconclusive and Pf growth 96h 12µM.
`COc1cccc(C(=O)OCCN(C)C(C)(C)C)c1` gave NS1 inh inactive, Sm TGR block inactive and Pf growth 96h 8.28µM.
For CCN(CC(=O)Nc1ccc2c(c1)OCCO2)C(=O)/C=C/c1ccc([N+](=O)[O-])cc1 the results were Sm TGR block inactive, Pf growth 48h inactive, AMA1 RON2 block inactive[11.6 µM] and Pf growth 96h inactive.
For CNC(=O)c1c2c(nc3ccc(Br)cc13)CCCC2 the results were NS1 inh inactive, Sm TGR block inactive, Pf growth 48h inactive, AMA1 RON2 block inactive and Pf growth 96h inactive.
For C=CCn1c2ccccc2c(=O)c2cc(C#Cc3cc(OC)cc(OC)c3)ccc21 the results were Sm TGR block inactive, Pf growth 48h 12µM, AMA1 RON2 block inactive and Pf growth 96h inconclusive.
`CN(C(=O)c1ccc(NC(=O)Cc2ccc(NC(=O)C3CCCN(C(=O)C4CCCCC4)C3)cc2)cc1)C1CC1` (stereo unspecified) gave Sm TGR block inactive, Pf growth 48h inconclusive, AMA1 RON2 block inactive and Pf growth 96h inconclusive.
For O=C(NCCCN1CCCC1)c1ccc2c(c1)N(Cc1ccccc1F)C(=O)c1ccccc1S2(=O)=O the results were NS1 inh inactive, Sm TGR block inactive, Pf growth 48h 10µM, AMA1 RON2 block inactive and Pf growth 96h inactive.
Screening COc1ccc(C(=O)c2ccc(CC(=O)O)s2)cc1 returned Sm TGR block inactive, Pf growth 48h 6.6µM, AMA1 RON2 block inactive and Pf growth 96h inconclusive.
For COCCNc1c2c(c(C#N)c3nc4ccccc4n13)CCCC2 the results were Sm TGR block inactive, Pf growth 48h 1.7µM, AMA1 RON2 block inactive and Pf growth 96h inconclusive.
For O=C(Cc1ccc(S(=O)(=O)N2CCOCC2)s1)N1CCN(S(=O)(=O)c2cccc(F)c2)CC1 the results were AMA1 RON2 block inactive.
For C/C(=N\Nc1ccc(C(=O)c2c(C)cc3ccccn23)cc1[N+](=O)[O-])c1ccc(O)cc1 the results were NS1 inh inactive, Sm TGR block inactive, Pf growth 48h 9.3µM, AMA1 RON2 block inactive and Pf growth 96h inconclusive.
Screening COCCN(C(=S)Nc1cc(C)cc(C)c1)C(C)c1ccco1 (stereo unspecified) returned Sm TGR block inactive, Pf growth 48h inactive, AMA1 RON2 block inactive and Pf growth 96h inconclusive.
`Cc1ccc(C)n1-c1cccc(S(=O)(=O)N2CCOCC2)c1` gave Sm TGR block 35µM, Pf growth 48h inconclusive, AMA1 RON2 block inactive and Pf growth 96h 13µM.
CCOC(=O)c1ccc(Nc2cc(C)nc(-c3ccccc3)n2)cc1 was read as NS1 inh inactive, Sm TGR block inactive, Pf growth 48h 10.4µM, AMA1 RON2 block inactive and Pf growth 96h inactive.
For CCCCOc1ccc(NC2=NC3(CCCC3)N=C(N)N2)cc1 the results were NS1 inh inactive, Sm TGR block inactive, Pf growth 48h 1.17µM, AMA1 RON2 block inactive and Pf growth 96h inconclusive.
`O=C(NCc1ccccc1)c1cccc(NC(=O)C2CC2)c1` gave AMA1 RON2 block inactive.
For Cc1onc(-c2ccccc2Cl)c1C(=O)N1CCN=C1SCc1cccnc1 the results were NS1 inh inactive, Sm TGR block inactive, Pf growth 48h inactive, AMA1 RON2 block inactive and Pf growth 96h 2.1µM.
`CSc1ccc(C2=CC(=O)C[C@H](c3ccc(Cl)cc3)C2)cc1` gave Sm TGR block inactive, Pf growth 48h inconclusive, AMA1 RON2 block inactive and Pf growth 96h inactive.
COCCNC(=O)C(c1ccco1)N(C(=O)Cn1nnc2ccccc21)c1cc(C)ccc1C (stereo unspecified) was read as NS1 inh inactive, Sm TGR block inactive and AMA1 RON2 block inactive.
COC(=O)c1ccc(C2c3c(oc4ccccc4c3=O)C(=O)N2CCCN2CCOCC2)cc1 (stereo unspecified) was read as NS1 inh inactive, Sm TGR block 25.1µM, AMA1 RON2 block inactive and Pf growth 96h inconclusive.
Screening O=C(c1ccccc1)c1cn(Cc2ccc(F)cc2)c2ccccc2c1=O returned Sm TGR block inactive.
For Cc1cc(N2CCN(C)CC2)nc2ccc(NC(=S)N3CCN(c4cccc(Cl)c4)CC3)cc12 the results were NS1 inh inactive, Sm TGR block inactive, Pf growth 48h inconclusive, AMA1 RON2 block inactive and Pf growth 96h inactive.
`Cc1ccc(S(=O)(=O)Nc2ccsc2C#N)cc1` gave NS1 inh inactive, Sm TGR block inactive, Pf growth 48h inactive, AMA1 RON2 block inactive and Pf growth 96h inactive.
`COc1ccc(-c2nnn3c2nc(NCc2ccc(C)cc2)c2ccccc23)cc1` gave Sm TGR block inactive.
For CC1(c2cccc3ccccc23)OC(=O)c2ccccc21 (stereo unspecified) the results were AMA1 RON2 block inactive.
`O=C1CCCc2sccc2N1` gave NS1 inh inactive, Sm TGR block inactive, Pf growth 48h inactive, AMA1 RON2 block inactive and Pf growth 96h 3.3µM.
For O=C(C1CC1)N1CCN(c2nc3ccc(F)cc3s2)CC1 the results were Sm TGR block inactive.
